An excerpt weighted towards active compounds, which were near 19% of everything screened.
TDP1 block: inhibitors of human tyrosyl-DNA phosphodiesterase TDP1; Q9NUW8; recombinant TDP1, AlphaScreen DNA substrate cleavage; Potency, µM (series often up to 130 µM), for inactives: at the top dose activity change, negative = inhibition, usual class: inhibitors; 350,000 compounds, 0.28% hits; note: potency is the fitted concentration of half-maximal effect; % is set by controls: 0 for no effect and ±100 for the full control effect; nearly all actives have a fitted effect of over 40% in size
Target sequence (Q9NUW8 whole entry, looked up): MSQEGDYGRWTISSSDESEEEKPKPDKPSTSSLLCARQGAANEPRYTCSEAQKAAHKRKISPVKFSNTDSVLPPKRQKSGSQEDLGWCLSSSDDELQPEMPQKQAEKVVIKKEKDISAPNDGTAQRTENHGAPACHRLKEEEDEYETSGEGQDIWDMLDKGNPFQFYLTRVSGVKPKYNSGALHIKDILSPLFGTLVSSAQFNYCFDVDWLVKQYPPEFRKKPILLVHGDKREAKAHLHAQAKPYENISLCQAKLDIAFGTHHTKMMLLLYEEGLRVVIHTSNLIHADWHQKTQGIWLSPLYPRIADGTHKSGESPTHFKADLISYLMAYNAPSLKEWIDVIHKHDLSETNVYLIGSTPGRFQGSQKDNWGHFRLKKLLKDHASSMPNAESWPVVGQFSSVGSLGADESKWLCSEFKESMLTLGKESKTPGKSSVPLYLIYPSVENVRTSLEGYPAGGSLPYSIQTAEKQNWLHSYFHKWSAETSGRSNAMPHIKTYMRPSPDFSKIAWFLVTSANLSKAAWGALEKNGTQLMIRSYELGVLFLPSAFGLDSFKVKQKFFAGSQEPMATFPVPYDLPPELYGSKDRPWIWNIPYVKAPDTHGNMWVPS
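Recombinant human Tdp1 (E. coli-expressed, 1 nM final) preincubated with compounds 15 min at room temperature, then 5'-biotin/3'-phosphotyrosine-FITC DNA substrate (15 nM final) added for 5 min. AlphaScreen beads (10 ug/ml final) added 10 min; cleavage lowers signal.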
IL1B secr inh: inhibitors of inflammasome signaling (IL-1 beta secretion); THP-1 LPS/ATP IL-1B secretion, AlphaLISA, 16 h; hits give low values; activity change, % at 57.5 µM; 360,000 compounds, 4.7% hits; in the data active = activity change below about -50%; inconclusive = mostly about -30% to -49%; note: % is set by controls: 0 for no effect and ±100 for the full control effect
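Secreted IL-1B measured by AlphaLISA bead assay after 16 h compound exposure of THP-1 cells; compounds (final up to 57.5 uM) added 1 h before LPS (250 ng/mL) and ATP (1.25 mM) stimulation; lower signal means less secretion.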
TDP1 cell CPT: DT40-hTDP1 cell growth loss with CPT | 420,000 compounds, 12% hits | chicken DT40 Tdp1-/-;hTDP1 cells + 20 nM CPT, ATP luminescence, 48 h | Potency, µM (series often up to 46.2 µM), without a hit: top-dose activity change, negative = growth inhibition, most hits filed as inhibitors; note: potency is the fitted concentration of half-maximal effect; % is set by controls: 0 for no effect and ±100 for the full control effect; nearly all actives have a fitted effect of over 55% in size
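Chicken DT40 Tdp1-/- cells complemented with human TDP1, 400 cells/well, exposed to compounds plus 20 nM camptothecin for at least 48 h at 37 C; viability read as ATP content by CellTiter-Glo luminescence.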
HepG2 viability: HepG2 cytotoxicity, counter-screen for TGF-b inhibitors. 410,000 compounds, 0.76% hits. Potency, µM (titrated, usually from 46.1 µM), inactives show at the highest dose activity change, negative = cytotoxicity, most hits filed as cytotoxic. HepG2 CAGA-GFP viability, ATP luminescence, 18 h. AID 588856; note: potency is the fitted concentration of half-maximal effect
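HepG2 CAGA-GFP cells (1000/well, DMEM with 1% FBS) received compound, then TGF-beta at 500 pg/mL final, and were incubated 18 hours at 37 degrees C. Viability was read by CellTiter-Glo luminescence. Media-only wells were set as complete cell-killing and DMSO as no toxicity.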
TGFb inhibitor: blocks TGF-b signaling. HepG2 CAGA-GFP TGF-b/SMAD3 reporter, GFP fluorescence, 18 h; TGF-beta stimulated, 500 pg/mL final. Potency, µM (highest dose often 46.1 µM), for the others: at the highest dose activity, negative = inhibition, usual class: inhibitors. 410,000 compounds, 1.2% hits. AID 588855; note: potency is the fitted concentration of half-maximal effect; % is set by controls: 0 for no effect and ±100 for the full control effect; nearly all actives have a fitted effect of over 65% in size
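Per well, imaged GFP fluorescence of HEPG2 CAGA-GFP cells gives the signal; cells get compound, then TGF-beta (500 pg/mL final), 18 h at 37 degrees C; %Activity versus -TGF-beta and +DMSO controls.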
DT40 TDP1 no CPT: qHTS for Inhibitors of human tyrosyl-DNA phosphodiesterase 1 (TDP1): qHTS in cells in absence of CPT. DT40 Tdp1-/- hTDP1 cells, no CPT, ATP luminescence, 48 h. Potency, µM (titrated, usually from 46.2 µM), for inactives: at the highest dose activity change, negative = growth inhibition, actives largely listed as inhibitors. 420,000 compounds, 15% hits. AID 686978, 2013; note: potency is the fitted concentration of half-maximal effect; % is set by controls: 0 for no effect and ±100 for the full control effect; nearly all actives have a fitted effect of over 55% in size
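Readout: luminescence from CellTiter-Glo after 30 min in the dark at RT. Cells: DT40 Tdp1-/- with stable hTDP1, 400/well. Exposure: compounds alone, ≥48 hr, 37 °C.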
* marks the source's active call; other numbers are inactive results; i = inactive; ? = inconclusive; nt = not tested or not shown; [ ] = dose if it differs, or a comment. Unless noted, calls come from the whole dose curve; as a rule, active = well fitted curve in the direction sought with a large enough effect; inconclusive = small, poorly fitted or top-dose-only effect, or another doubt; inactive = no such curve, though single readings can be large; an effect the other way counts as inactive or inconclusive.

SMILES	TDP1 block	IL1B secr inh	TDP1 cell CPT	HepG2 viability	TGFb inhibitor	DT40 TDP1 no CPT
O=C(NCc1ccc2c(c1)CCN2C(=O)c1ccccc1)c1ccco1	1%	nt	?	-10%	24%	?
CCC1CCCCN1CC(=O)c1c(C)[nH]c2ccc(OC)cc12 (centres undefined)	3%	15	1%	3%	8%	-19%
CCC1=NN(C(=O)COc2ccccc2)C(O)(c2ccncc2)C1 (centres undefined)	-3%	-17	?	2%	9%	16µM*
CCCCCCn1c(N2CCN(c3ccccc3)CC2)nc2c1c(=O)[nH]c(=O)n2C	0%	?	23µM*	9%	11%	?
Cc1cc2nc(-c3nnnn3-c3c(C)cccc3C)c(=O)[nH]c2cc1C	nt	-1	?	nt	nt	16µM*
CCCC(=O)NC(NC(=S)Nc1ccc(N=Nc2ccccc2)cc1)C(Cl)(Cl)Cl (centres undefined)	8%	?	5.2µM*	-57%	?	5.2µM*
COC(=O)[C@@H]1C[C@]2(OC(=O)c3ccccc3)C=CC(=O)C[C@@H]2N1C(=O)OCc1ccccc1	7%	-107*	6.5µM*	-68%	?	7.3µM*
CCc1cc2c(C)ccc(C)c2nc1SCC(=O)Nc1c[nH]c(=O)[nH]c1=O	0%	71	?	-10%	5%	12µM*
COc1cccc(Nc2nc(C(N)Cc3ccc(Cl)cc3)cs2)n1 (centres undefined)	nt	-67*	6.5µM*	-73%	?	6.5µM*
O=C(N/N=C\c1c(O)ccc2ccccc12)c1ccc(O)cc1	nt	149	?	-32%	0%	6.5µM*
CCN(CC)S(=O)(=O)c1ccc(N2CCOCC2)c(NC(=O)c2cccc3c(=O)c(C)c(-c4ccccc4)oc23)c1	nt	-25	5.8µM*	2%	-10%	9.2µM*
CCOc1ccccc1NC(=O)Cn1c(=O)n(-c2ccc(C)c(C)c2)c(=O)c2oc3ccccc3c21	0%	nt	-16%	-14%	-24%	?
c1csc(-c2nc(N3CCN(Cc4ccc5c(c4)OCCO5)CC3)c3ccccc3n2)c1	3%	nt	?	nt	nt	?
O=[N+]([O-])c1ccc(N/N=C/c2cccc(O)c2O)c(S(=O)(=O)N2CCOCC2)c1	5%	27	10µM*	-23%	?	13µM*
CCn1c(C)nc2cc(C(=O)NNC(=O)c3ccc(C)cc3)ccc21	-2%	10	-3%	-2%	3%	-23%
O=C(C[n+]1cccc(Cl)c1)c1ccc(O)c(O)c1	nt	nt	6%	6%	6%	-24%
c1ccc2c(c1)CCN(C1=Nc3cccc4cccc1c34)C2	10%	-91*	?	-24%	-30%	?
O=[N+]([O-])c1ccc(/C=N\NS(=O)(=O)c2ccc(F)cc2)o1	5%[56.1 µM]	-29	15µM*	-5%	?	?
CN(C)c1ncc(C(=O)NCc2ccccc2Cl)cn1	-6%	nt	-5%	-2%	-1%	-3%
Cc1ccc(C)c(CN2C(=O)C(O)(c3c[nH]c4ccccc34)c3ccccc32)c1 (centres undefined)	1%	nt	29µM*	-103%	?	23µM*
COc1ccc(-c2cc(C(=O)Nc3cc(OC)c(OC)c(OC)c3)[nH]n2)c(C)c1	nt	-23	23µM*	-32%	15%	12µM*
O=C1CN(S(=O)(=O)c2cc(C(=O)O)ccc2Cl)c2ccccc2N1	9%[0.0935 µM]	54	15%	-3%	3%	-14%
Nc1ccn(C2OC(CO)C(O)C2F)c(=O)n1 (centres undefined)	nt	13	1.3µM*	4%	-27%	2.1µM*
COc1cc(C(Nc2ccccn2)c2ccc3ccc(C)nc3c2O)cc(OC)c1O (centres undefined)	11%	-116*	3.7µM*	-81%	?	3.3µM*
CSc1ccc(CCNC(=O)c2cc(-c3ccccc3)c(N3CCOCC3)s2)cc1	6%	-12	?	-4%	3%	16µM*
SMILES	TDP1 block	IL1B secr inh	TDP1 cell CPT	HepG2 viability	TGFb inhibitor	DT40 TDP1 no CPT
C[C@]12c3[nH]c4cc(-c5ccco5)ccc4c3CCN1C(=O)[C@@H](CC(=O)NCCN1CCOCC1)C[C@@H]2C(=O)N1CCCCC1	4%[56.1 µM]	0	-28%	-20%	?	?
O=C1CCC[C@@H]2C[C@@]3(C[C@@H]4CCN1[C@H]24)Nc1cc([N+](=O)[O-])ccc1NC3=NC1CCCCC1	nt	-11	26µM*	-36%	?	11µM*
CC(C)c1ccc(NC(=S)NCCc2c[nH]c3ccccc23)cc1	8%	-53*	?	-20%	?	26µM*
O=C(NC(=S)N1CCCCC1c1cccnc1)c1ccc(F)cc1 (centres undefined)	3%	-3	-2%	3%	-8%	13%
CCc1ccc(NC(=O)CN2CCN(Cc3ccccc3)S2(=O)=O)cc1	6%	nt	-17%	-9%	-4%	-24%
COc1ccc(C(CNC(=O)c2ccc(-c3cccc(C(F)(F)F)c3)o2)N2CCOCC2)cc1 (centres undefined)	nt	-28	?	-3%	-3%	21µM*
CCSc1nnc(NC(=O)C2CCCCC2)s1	9%	19	-6%	1%	-7%	-18%
COc1ccc(NS(=O)(=O)c2cccc(NC(=O)COc3ccc(OC)cc3)c2)cc1	2%	20	?	8%	-6%	?
Cc1cc(C)c2cc(C#N)c(NCCOC(=O)c3ccccc3C)nc2c1	?	-60*	-1%	0%	-6%	?
CCc1ccc(CN(C(=O)Nc2cccc(Cl)c2)c2ccccn2)cc1	-13%	nt	18µM*	-17%	-21%	?
CNS(=O)(=O)c1cn(CC(=O)NCc2ccc(N(C)C)cc2)cc1S(=O)(=O)NC	nt	1	2%	1%	0%	8%
Cc1c(C(=O)N2CCC(Cc3ccccc3)CC2)cccc1[N+](=O)[O-]	6%	-104*	?	-14%	?	?
CCc1nc2ccc(C(=O)N(C)C(C)C)cn2c1N(CC)Cc1cccc(Br)c1	nt	-8	?	-18%	-1%	15µM*
O=C(CCN1C(=O)[C@@H]2Cc3ccccc3CN2C1=O)Nc1cccc(F)c1	0%	-17	-22%	2%	0%	5%
O=C(C[n+]1cc(-c2ccc(Cl)c(Cl)c2)n2c1CCC2)OCc1ccccc1	-5%	i	-13%	-5%	14%	-14%
C[C@@H]1CCCCO[C@@H](CN(C)S(=O)(=O)c2cccs2)[C@@H](C)CN([C@H](C)CO)C(=O)c2cc(NS(=O)(=O)c3ccccc3)ccc2O1	nt	?	16µM*	1%	?	8.2µM*
Cc1nc(Cl)c2c(n1)NC(=O)CO2	nt	-6	-5%	10%	1%	1%

High-throughput results from PubChem.
